The full data set covers some 7,900 targets. This sample favours those with a hit. About 0.6% of all pairs of compound and target were hits.
Assays:
Experiment in all cases: log2 fold change, soluble protein after heating vs DMSO (PISA); higher = thermal stabilisation; K562 cells, 10 uM, 30 min; active = over 0.2 and 3.5 SD of the protein, either way, in both replicates (recomputed)
[1] = compound: C1=CC=C(C=C1)[C@H](COC2=CC3=C(C=C2)NC(=O)N3)NC(=O)C4=CC=CN(C4=O)CC5=CC(=C(C=C5)F)F
Outline: (§1)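 Aliquots of K562 cells (2×10^6 cells/mL) treated with 10 μM compound for 30 min were heated for 3 min over 48°C-58°C. After pooling and extraction in PBS with 0.5% NP-40 at 4°C, soluble protein from a 21,000xg, 90 min spin was quantified by TMTpro 16plex LC-MS/MS with channel sums equalised. Thermal stability is expressed against control samples, from duplicates, as a log2 fold change.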

[2] = compound: CC1=C(SC2=C1C(=N[C@H](C3=NN=C(N32)C)CC(=O)N)C4=CC=C(C=C4)Cl)C
Outline: as §1

[3] = compound: CC1=C2C(=CC=C1)N=C(N(C2=O)C3=CC=CC=C3C)CN4C=NC5=C(N=CN=C54)N
Outline: as §1

[4] = compound: Cc1sc2c(c1C)C(c1ccc(Cl)cc1)=N[C@@H](CC(=O)OC(C)(C)C)c1nnc(C)n1-2
Outline: as §1

[5] = compound: c1ccc([C@@H]2C[C@H]2NC2CCNCC2)cc1
Outline: as §1

Measured: log2 fold change

RPA3 (UniProt P35244)
Sequence of UniProt P35244 (P35244 whole entry, looked up): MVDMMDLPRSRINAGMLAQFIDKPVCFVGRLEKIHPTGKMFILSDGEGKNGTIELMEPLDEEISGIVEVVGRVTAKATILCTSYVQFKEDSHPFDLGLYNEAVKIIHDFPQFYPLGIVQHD
inactive: [1] 0.008 | [2] 0.09 | [3] -0.055 | [4] -0.146 | [5] -0.03

RECQL (UniProt P46063)
Sequence of UniProt P46063 (P46063 whole entry, looked up): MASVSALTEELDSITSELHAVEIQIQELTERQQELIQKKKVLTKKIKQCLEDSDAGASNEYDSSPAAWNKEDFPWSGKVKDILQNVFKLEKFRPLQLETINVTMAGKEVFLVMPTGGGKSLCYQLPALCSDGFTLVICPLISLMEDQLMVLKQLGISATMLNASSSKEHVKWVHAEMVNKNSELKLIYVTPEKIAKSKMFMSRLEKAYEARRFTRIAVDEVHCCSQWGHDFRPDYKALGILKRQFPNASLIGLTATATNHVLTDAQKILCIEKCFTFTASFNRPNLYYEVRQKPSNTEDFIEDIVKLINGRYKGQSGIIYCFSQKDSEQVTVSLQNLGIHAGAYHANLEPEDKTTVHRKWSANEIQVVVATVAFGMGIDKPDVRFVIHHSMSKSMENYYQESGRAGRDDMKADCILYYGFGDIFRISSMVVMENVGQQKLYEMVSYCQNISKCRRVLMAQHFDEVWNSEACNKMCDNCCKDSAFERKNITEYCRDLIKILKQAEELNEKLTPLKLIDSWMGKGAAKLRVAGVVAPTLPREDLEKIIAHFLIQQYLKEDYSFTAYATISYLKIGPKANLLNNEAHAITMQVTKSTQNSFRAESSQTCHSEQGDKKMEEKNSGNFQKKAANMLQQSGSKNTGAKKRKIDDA
inactive: [1] -0.012 | [2] 0.087 | [3] 0.015 | [4] -0.029 | [5] -0.02

RRP36 (UniProt Q96EU6)
inactive: [1] 0.119 | [2] -0.266 | [3] -0.228 | [4] 0.245 | [5] 0.019

RNPEP (UniProt Q9H4A4)
inactive: [1] -0.043 | [2] 0.05 | [3] 0.047 | [4] -0.015 | [5] -0.021

RPL31 (UniProt P62899)
inactive: [1] 0.106 | [2] -0.241 | [3] -0.22 | [4] 0.202 | [5] 0

REL (UniProt Q04864)
inactive: [1] 0.058 | [2] 0.048 | [3] 0.046 | [4] 0.037 | [5] 0.065

RAD50, A0A494C0Y7
inactive: [1] -0.1 | [2] -0.003 | [3] 0.194 | [4] 0.104 | [5] 0.118

RPS20 isoform 2 (UniProt P60866)
inactive: [1] -0.002 | [2] -0.114 | [3] -0.051 | [4] 0.059 | [5] 0

RNF185 (UniProt Q96GF1)
Sequence of UniProt Q96GF1 (Q96GF1 whole entry, looked up): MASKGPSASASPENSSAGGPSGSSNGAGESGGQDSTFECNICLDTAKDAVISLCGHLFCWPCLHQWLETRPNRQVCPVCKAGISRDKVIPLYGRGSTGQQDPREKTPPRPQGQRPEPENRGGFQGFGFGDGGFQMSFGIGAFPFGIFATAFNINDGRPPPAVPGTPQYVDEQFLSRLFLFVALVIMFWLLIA
inactive: [1] -0.157 | [2] 0 | [3] 0.006 | [4] 0.104 | [5] -0.168

RPS18 (UniProt P62269)
inactive: [1] 0.088 | [2] -0.125 | [3] -0.04 | [4] 0.099 | [5] 0.004

RPS15 (UniProt P62841)
inactive: [1] 0.126 | [2] -0.113 | [3] -0.02 | [4] 0.122 | [5] 0.106

RAB8B (UniProt Q92930)
inactive: [1] 0.004 | [2] -0.006 | [3] -0.222 | [4] 0.033 | [5] -0.062

RPS6KA3 (UniProt P51812)
Sequence of UniProt P51812 (P51812 whole entry, looked up): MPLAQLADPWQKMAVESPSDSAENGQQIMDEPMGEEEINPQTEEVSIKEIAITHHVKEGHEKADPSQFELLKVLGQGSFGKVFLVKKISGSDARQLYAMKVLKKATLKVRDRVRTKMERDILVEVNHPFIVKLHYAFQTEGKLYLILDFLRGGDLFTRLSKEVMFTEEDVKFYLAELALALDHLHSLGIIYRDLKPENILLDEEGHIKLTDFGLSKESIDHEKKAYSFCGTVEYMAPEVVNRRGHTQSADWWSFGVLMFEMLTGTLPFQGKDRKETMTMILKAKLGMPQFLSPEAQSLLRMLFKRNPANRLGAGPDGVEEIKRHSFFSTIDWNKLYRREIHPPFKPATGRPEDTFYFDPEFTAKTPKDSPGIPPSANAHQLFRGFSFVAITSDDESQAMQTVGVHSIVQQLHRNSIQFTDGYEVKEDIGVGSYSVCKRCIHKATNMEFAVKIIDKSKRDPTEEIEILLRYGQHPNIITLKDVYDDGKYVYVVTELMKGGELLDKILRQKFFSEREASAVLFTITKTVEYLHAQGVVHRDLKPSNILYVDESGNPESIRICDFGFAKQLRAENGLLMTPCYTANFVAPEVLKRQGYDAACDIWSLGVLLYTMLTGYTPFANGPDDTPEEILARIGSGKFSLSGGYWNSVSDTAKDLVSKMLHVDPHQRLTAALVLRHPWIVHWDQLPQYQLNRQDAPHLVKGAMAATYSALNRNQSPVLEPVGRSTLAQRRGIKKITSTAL
inactive: [1] -0.044 | [2] 0.05 | [3] 0.036 | [4] -0.034 | [5] -0.006

RAF1 isoform 2 (UniProt P04049)
inactive: [1] -0.08 | [2] 0.201 | [3] 0.222 | [4] -0.07 | [5] -0.105

RHOA (UniProt P61586)
inactive: [1] 0.01 | [2] -0.058 | [3] -0.095 | [4] -0.041 | [5] 0.021

RAVER1 (UniProt E9PAU2)
inactive: [1] -0.138 | [2] -0.204 | [3] 0.283 | [4] -0.19 | [5] 0.053

RDH10 (UniProt Q8IZV5)
Sequence of UniProt Q8IZV5 (Q8IZV5 whole entry, looked up): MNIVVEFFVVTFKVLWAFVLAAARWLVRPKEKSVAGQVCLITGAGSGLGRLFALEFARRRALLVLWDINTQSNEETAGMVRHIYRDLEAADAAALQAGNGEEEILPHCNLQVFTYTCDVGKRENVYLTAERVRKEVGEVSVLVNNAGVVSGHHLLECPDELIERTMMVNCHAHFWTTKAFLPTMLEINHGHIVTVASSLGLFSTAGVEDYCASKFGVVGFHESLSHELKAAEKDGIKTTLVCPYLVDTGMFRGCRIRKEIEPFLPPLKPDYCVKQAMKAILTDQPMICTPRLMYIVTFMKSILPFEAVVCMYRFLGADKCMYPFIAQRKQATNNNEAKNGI
inactive: [1] 0.113 | [2] 0.08 | [3] 0.098 | [4] -0.058 | [5] -0.031

RSF1 (UniProt Q96T23)
inactive: [1] -0.102 | [2] 0.091 | [3] 0.096 | [4] -0.061 | [5] -0.018

SH3GLB2 (UniProt Q9NR46)
Sequence of UniProt Q9NR46 (Q9NR46 whole entry, looked up): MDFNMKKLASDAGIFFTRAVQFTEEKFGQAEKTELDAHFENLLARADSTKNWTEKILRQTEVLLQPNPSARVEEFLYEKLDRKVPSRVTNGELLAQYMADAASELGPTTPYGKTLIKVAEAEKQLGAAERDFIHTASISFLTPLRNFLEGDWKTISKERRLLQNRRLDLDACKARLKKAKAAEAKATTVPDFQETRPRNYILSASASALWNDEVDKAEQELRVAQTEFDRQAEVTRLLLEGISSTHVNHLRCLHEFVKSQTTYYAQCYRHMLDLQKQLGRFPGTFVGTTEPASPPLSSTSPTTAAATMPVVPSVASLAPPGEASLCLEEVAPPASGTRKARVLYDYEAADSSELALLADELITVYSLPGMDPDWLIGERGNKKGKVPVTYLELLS
inactive: [1] -0.029 | [2] 0.064 | [3] 0.029 | [4] 0.004 | [5] -0.063

SLBP (UniProt Q14493)
Sequence of UniProt Q14493 (Q14493 whole entry, looked up): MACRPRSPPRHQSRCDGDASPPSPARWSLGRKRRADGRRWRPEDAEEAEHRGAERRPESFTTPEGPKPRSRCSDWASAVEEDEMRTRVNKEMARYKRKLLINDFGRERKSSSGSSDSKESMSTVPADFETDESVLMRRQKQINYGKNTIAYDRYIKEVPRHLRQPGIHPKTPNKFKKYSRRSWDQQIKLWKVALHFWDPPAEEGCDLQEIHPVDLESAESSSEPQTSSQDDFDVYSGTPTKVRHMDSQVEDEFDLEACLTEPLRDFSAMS
inactive: [1] -0.092 | [2] -0.056 | [3] 0.042 | [4] 0.059 | [5] 0.034

RB1CC1 (UniProt Q8TDY2)
Sequence of UniProt Q8TDY2 (Q8TDY2 whole entry, looked up): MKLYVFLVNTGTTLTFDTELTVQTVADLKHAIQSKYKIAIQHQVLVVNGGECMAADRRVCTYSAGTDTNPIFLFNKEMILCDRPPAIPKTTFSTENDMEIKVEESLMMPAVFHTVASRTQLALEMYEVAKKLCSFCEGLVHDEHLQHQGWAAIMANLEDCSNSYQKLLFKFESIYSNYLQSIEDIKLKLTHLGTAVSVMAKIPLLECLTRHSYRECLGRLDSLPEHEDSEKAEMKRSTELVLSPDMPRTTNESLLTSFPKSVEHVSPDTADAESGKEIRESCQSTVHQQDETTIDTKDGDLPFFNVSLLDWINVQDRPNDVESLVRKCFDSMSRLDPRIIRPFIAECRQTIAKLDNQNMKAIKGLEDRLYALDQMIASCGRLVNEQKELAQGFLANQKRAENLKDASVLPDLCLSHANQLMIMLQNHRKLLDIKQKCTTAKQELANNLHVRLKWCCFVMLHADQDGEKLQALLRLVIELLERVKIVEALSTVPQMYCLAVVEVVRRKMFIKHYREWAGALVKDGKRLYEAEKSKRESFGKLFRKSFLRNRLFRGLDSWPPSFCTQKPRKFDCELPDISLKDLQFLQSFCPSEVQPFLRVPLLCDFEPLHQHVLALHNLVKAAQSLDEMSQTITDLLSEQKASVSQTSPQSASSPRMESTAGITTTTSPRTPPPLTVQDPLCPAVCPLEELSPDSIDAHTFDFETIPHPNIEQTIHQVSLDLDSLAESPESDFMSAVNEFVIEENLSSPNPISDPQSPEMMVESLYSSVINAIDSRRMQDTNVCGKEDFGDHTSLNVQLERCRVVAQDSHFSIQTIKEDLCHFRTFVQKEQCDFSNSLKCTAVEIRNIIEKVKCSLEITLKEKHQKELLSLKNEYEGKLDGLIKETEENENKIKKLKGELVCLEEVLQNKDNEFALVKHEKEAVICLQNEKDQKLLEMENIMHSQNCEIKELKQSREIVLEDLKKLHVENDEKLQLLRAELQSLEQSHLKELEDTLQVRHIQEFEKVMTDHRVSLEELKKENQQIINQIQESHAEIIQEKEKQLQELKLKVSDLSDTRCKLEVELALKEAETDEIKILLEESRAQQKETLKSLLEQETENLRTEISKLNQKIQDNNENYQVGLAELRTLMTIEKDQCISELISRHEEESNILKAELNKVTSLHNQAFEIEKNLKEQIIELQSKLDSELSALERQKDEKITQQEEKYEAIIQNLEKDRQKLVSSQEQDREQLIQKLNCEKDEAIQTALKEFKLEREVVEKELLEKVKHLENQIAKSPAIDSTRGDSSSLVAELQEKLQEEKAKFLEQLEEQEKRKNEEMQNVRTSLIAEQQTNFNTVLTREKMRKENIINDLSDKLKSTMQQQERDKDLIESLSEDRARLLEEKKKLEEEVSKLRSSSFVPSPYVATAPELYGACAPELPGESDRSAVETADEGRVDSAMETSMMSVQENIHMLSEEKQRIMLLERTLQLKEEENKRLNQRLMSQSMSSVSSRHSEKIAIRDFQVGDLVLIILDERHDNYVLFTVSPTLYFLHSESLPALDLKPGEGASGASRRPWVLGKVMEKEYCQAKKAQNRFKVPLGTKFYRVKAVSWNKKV
inactive: [1] 0.198 | [2] 0.096 | [3] 0.032 | [4] 0.029 | [5] -0.063

RNF2 (UniProt Q99496)
inactive: [1] 0.067 | [2] 0.014 | [3] 0.153 | [4] 0.064 | [5] 0.085

SLC12A5 (UniProt Q9H2X9)
inactive: [1] 0.102 | [2] 0.099 | [3] 0.066 | [4] -0.064 | [5] 0.055

RPS12 (UniProt P25398)
inactive: [1] 0.032 | [2] -0.092 | [3] -0.066 | [4] 0.011 | [5] -0.019

RETSAT (UniProt Q6NUM9)
Sequence of UniProt Q6NUM9 (Q6NUM9 whole entry, looked up): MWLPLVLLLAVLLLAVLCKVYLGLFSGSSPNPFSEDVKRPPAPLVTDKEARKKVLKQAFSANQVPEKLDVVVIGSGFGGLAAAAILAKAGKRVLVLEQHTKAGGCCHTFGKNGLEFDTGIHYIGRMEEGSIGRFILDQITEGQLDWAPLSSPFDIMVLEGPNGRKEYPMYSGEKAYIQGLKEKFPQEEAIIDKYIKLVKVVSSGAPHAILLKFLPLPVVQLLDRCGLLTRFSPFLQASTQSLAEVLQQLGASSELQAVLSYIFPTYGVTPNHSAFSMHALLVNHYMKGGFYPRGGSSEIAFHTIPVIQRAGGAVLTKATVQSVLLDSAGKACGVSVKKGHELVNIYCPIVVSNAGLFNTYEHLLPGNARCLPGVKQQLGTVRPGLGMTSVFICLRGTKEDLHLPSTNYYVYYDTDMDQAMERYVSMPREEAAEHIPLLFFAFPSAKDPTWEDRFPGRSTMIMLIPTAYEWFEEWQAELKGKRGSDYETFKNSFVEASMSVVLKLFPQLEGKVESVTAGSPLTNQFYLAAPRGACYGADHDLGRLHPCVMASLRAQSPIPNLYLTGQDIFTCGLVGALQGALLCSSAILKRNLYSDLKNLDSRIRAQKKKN
inactive: [1] 0.028 | [2] 0.114 | [3] 0.119 | [4] -0.15 | [5] 0.042

— the supplement of paper PMC10849652
